Experimental data taken from ChEMBL document CHEMBL4513216, “Probing the Open Global Health Chemical Diversity Library for Multistage-Active Starting Points for Next-Generation Antimalarials” (ACS Infect Dis, 2020).
Among all 69,000 compounds or so, about 8,600 (12%) showed an effect of 50% or more. The sample as a whole holds a higher share of strong results than the screen did.

The compounds below were run on Plasmodium berghei (assay: Screen against P. berghei liver stage (PbLuc), transformed with Luciferase, at 10uM). Settings: tested at 10 uM.
Format: functional, HepG2

Row | Compound | INHIBITION [%]
1 | CNc1ncc(C(=O)N2CCC(CCc3ccccc3)CC2)cn1 | -25.2
2 | NS(=O)(=O)CC1CCN(c2ncccc2C(F)(F)F)CC1 | 20.6
3 | O=C(c1cccc(CNS(=O)(=O)c2ccc(F)cc2)c1)N1CCCC1 | 15.6
4 | Cc1nc(C(=O)NCc2ccc(N3CCNC(=O)C3)c(F)c2)cs1 | -11.7
5 | CCOC(=O)[C@H]1CNC[C@@H]1C(=O)OCC | 0.868
6 | COCC1CN(C(=O)Nc2cc(Cl)cc(Cl)c2)CCO1 (configuration not stated) | -42.9
7 | Cc1ccc(N2CC[C@@H]3[C@@H]2CCN3C(=O)Cc2ccccc2)nn1 | 69.3
8 | CCC(=O)NS(=O)(=O)c1cccnc1Nc1cccc(Cl)c1Cl | 42.6
9 | Cc1nc(CN2CCCC(NCc3cccc4ccccc34)C2)no1 (configuration not stated) | -18.8
10 | O=C(c1ccc[nH]1)N1CCCn2c(CN3CCCCC3)nnc2C1 | 42.1
11 | COc1ccc(Cc2ncc3c(n2)CN(C(=O)C(C)(C)OC)C3)cc1 | 11.2
12 | CCc1ncc(C(=O)N(C)Cc2cc(-c3ccncc3)no2)cn1 | 59.7
13 | COc1ccc2c(c1)CCCN(C(C)C(=O)NC(C)C)C2 (configuration not stated) | -9.87
14 | CO[C@@H]1CO[C@@]2(CCCN(C(=O)C3CC=CC3)C2)C1 | 53
15 | Cc1cnn(CC2CN(CC(=O)N(C)Cc3ccsc3)CCO2)c1 (configuration not stated) | -89
16 | CNC(=O)CN1CCO[C@H]2CN(CC3CCOCC3)C[C@H]21 | 13.7
17 | COc1ccc(C)cc1NS(=O)(=O)c1ccc(CCNC(C)=O)s1 | -1.04
18 | CNC(=O)c1c[nH]nc1C1CCCN1c1ncccn1 (configuration not stated) | 23.9
19 | Cc1nc(C(=O)N(C)CC(F)(F)C(F)(F)F)c2ccccn12 | 3.03
20 | CC(C)=CCN1C(=O)[C@@H]2CC[C@H]1CN(C(=O)CCc1n[nH]c(C)c1C)C2 | 43.8
21 | c1ccc(Cc2noc(CN3CCc4cncnc4C3)n2)cc1 | 19.6
22 | CN(C)C(=O)CN1CCOCC2(CCN(c3ncc(F)cn3)CC2)C1 | -3.26
23 | O=C(c1cnc(O)cc1O)N1CCCC(CCc2ccccc2F)C1 (configuration not stated) | 15.8
24 | CCc1ccc(C(=O)NC2CCc3nc(C)cn3C2)o1 (configuration not stated) | 2.75
25 | COc1ccc(CN2CCCN(c3cc(C(N)=O)ccn3)CC2)cc1 | -18.7
26 | CN(Cc1ccncc1)Cc1nccn1Cc1ccccc1 | -46.4

Row | Compound | INHIBITION [%]
27 | Fc1ccc(-c2nc(CN3CCCC3Cn3cncn3)co2)cc1F (configuration not stated) | 33.7
28 | N#Cc1c(N2CCCCC2)nsc1-c1cccnc1 | -0.621
29 | Cc1nc(CN2C(=O)C[C@H]3[C@H]2CCN3CC2CCOC2)cs1 (some centres not stated) | 56.6
30 | Cn1c(=O)c2c(n3ncnc13)NC(=O)CC2c1cccc(F)c1 (configuration not stated) | 41.6
31 | CN1CCN(C[C@@H]2CN(C(=O)CC3CCCCC3)C[C@@H]2CO)CC1 | 6.65
32 | N#Cc1ccc(N2CCN(C(=O)c3cc(C4CC4)[nH]n3)CC2)c(F)c1 | 80.8
33 | CC(Oc1cccc(Cl)c1)C(=O)Nc1cnn(CCN(C)C)c1 (configuration not stated) | 60
34 | CCN1CCN(C)C2(CCN(Cc3ccc(C)o3)CC2)C1=O | -93.5
35 | CCn1c(C2CCN(C(=O)CCc3cc(Cl)no3)CC2)nn(C)c1=O | 0
36 | CCc1nc(C2CCCN2C(=O)c2c[nH]c(C)n2)no1 (configuration not stated) | 26.1
37 | Cc1ccc(-c2noc(CN3CCCC(Cn4cncn4)C3)n2)cc1 (configuration not stated) | 48.2
38 | CC(=O)Nc1ccc(CN(C)Cc2snnc2C)cc1 | 34.6
39 | CN(C)C(=O)N[C@@H]1CN(S(C)(=O)=O)[C@@H]2CCCO[C@@H]21 | 60
40 | Cc1c(S(=O)(=O)NCC(C)Cn2cc(Cl)cn2)cnn1C (configuration not stated) | 35.8
41 | Cc1nc(C)n(CC2CCCN(Cc3cn4c(C)cccc4n3)C2)n1 (configuration not stated) | 5.03
42 | O[C@H]1[C@H](n2cc(-c3ccccn3)nn2)c2ccccc2C12CCNCC2 | -110
43 | O=C(O)c1ccnc(-c2ccnc(N3CCCCCC3)n2)c1 | 4.41
44 | CS(=O)(=O)N1CCC2(CC1)COC(COc1cccnc1)C2 (configuration not stated) | -52.3
45 | CCc1nc(N)nc(N2CCCC3(CCN(C)CC3)CC2)c1C | -56.2
46 | c1ccc(CNc2ncc(CN3CC[C@@H]4CC[C@H](C3)N4)cn2)cc1 | 30.3
47 | OCC1(Cc2ccc(Cl)cc2)CCN(Cc2cccnc2)CC1 | 92
48 | CCOc1ncnc2c1CCN(Cc1csc(C)n1)CC2 | 1.94
49 | COCCN1CCN(CCS(=O)(=O)c2cccc(OC)c2)CC1 | 92.8
50 | c1cnc2[nH]c(C3CCCC3)c(CN3CCCCC3)c2c1 | -2.11
51 | CSCCNC(=O)c1coc(COc2ccc(F)cc2)n1 | 49.5
52 | Cc1cc(C)nc(Nc2cc(C)nc(C3CCN(C(C)C)C3)n2)n1 (configuration not stated) | 11.685

Row | Compound | INHIBITION [%]
53 | O=C1[C@@H]2CC[C@@H](CN(C3CSCCSC3)C2)N1Cc1cscn1 | -14.9
54 | Cc1nn(C)c2nc(N3CCC(C(O)c4ccccn4)CC3)sc12 (configuration not stated) | 55.4
55 | COCCC(=O)N1CCCC1c1csc(Nc2ccccn2)n1 (configuration not stated) | 30.8
56 | CC(=O)N1CCC(NC(=O)N(C)Cc2c(C)noc2C)CC1 | -35.61
57 | Cc1ccnc(NCCNC(=O)c2ccccc2NCC(=O)O)c1 | 11.6
58 | CN(C)C(=O)COC1COC2(CCN(S(C)(=O)=O)CC2)C1 (configuration not stated) | 37
59 | CCn1ccc(NC(=O)C2CCC(=O)N2Cc2ccc(C)o2)n1 (configuration not stated) | -20.8
60 | NS(=O)(=O)c1ccc(C(=O)N2CCCC2c2ccccc2)o1 (configuration not stated) | 12.7
61 | CC(C)c1ncc(CN2CCC(O)(c3ccccc3F)CC2)cn1 | 33.04
62 | CCOc1ccc(CNC(=O)N(C)CC(C)(C)O)cc1C | 62.8
63 | NC(=O)CN(Cc1ncc(-c2ccccc2)o1)C1CCCC1 | -32
64 | CN(Cc1ccsc1)C(=O)c1ccc(S(=O)(=O)NC(C)(C)C)cc1 | -61.4
65 | CN(C)C(=O)[C@@H]1C[C@@H]2CCN(C3CCOCC3)C[C@H]2O1 | 21.4
66 | COCCCC(=O)Nc1cc(Cl)c(Cl)cn1 | 79.8
67 | O=C(NCCO)c1coc(CN2CCN(c3ccccc3F)CC2)n1 | 26.9
68 | CCCC(=O)N1CCCCC1c1nc(N(C)C)ncc1-c1cc(C)no1 (configuration not stated) | 23.1
69 | Cc1n[nH]c(C)c1CN(C)C(C(=O)O)c1ccc2c(c1)OCO2 (configuration not stated) | 11.2
70 | CC(=O)Nn1c(C)cc(CN2CCC(c3ccncc3)CC2)c1C | 28
71 | Cc1noc(C)c1C(=O)N1C[C@@H]2C[C@@H](c3ccncn3)O[C@@H]2C1 | -10.9
72 | COCCN1C[C@@H]2CN(Cc3ccoc3)CCC[C@]2(C(=O)O)C1 | -9.02
73 | CCN1CCN(c2ccc(C(=O)NCCOC)cc2F)CC1 | 76.7
74 | CS(=O)(=O)N1C[C@H]2CNC[C@@]2(C(=O)NCCOc2ccccc2)C1 | 18.6
75 | COc1ccccc1CCN(C)C(C)c1nc(-c2cccnc2)no1 (configuration not stated) | 68.1
76 | CCc1nc(CNC(C)(CO)C2CCCCC2)no1 (configuration not stated) | 37.4
77 | CN(C)CCn1c([C@H]2CCCO2)cc2cccnc21 | 56.8
78 | COc1ccc(CNC(=O)c2ccoc2CN2CCNC(=O)C2)cc1 | 29.3

Row | Compound | INHIBITION [%]
79 | Cc1cccc(CN2C[C@@H]3CN(C(=O)NC(C)C)C[C@@H]3C2=O)n1 | -31.9
80 | Cc1ccc(N2CCC3(CC2)CCN(C2CCOC2)CC3)nn1 (configuration not stated) | 8.85
81 | CCN1CC(COC(=O)c2cc(Br)ccc2F)CC1=O (configuration not stated) | 8.4
82 | CCCNCc1ccc(-c2cc(N)nc3[nH]ccc23)cc1 | 19.7
83 | O=C(NCCSc1ccccc1)[C@H]1CNC[C@@H](C(=O)N2CCOCC2)C1 | -1.09
84 | O=C(N1CCOCC1)[C@@]12CCO[C@@H]1CCN(C1CCCCC1)C2 | 0.542
85 | CN(C)CCO[C@H]1CN(Cc2ccoc2)[C@@H]2COC[C@H]12 | 3.25
86 | Cc1nc(CC(=O)N2CCc3nc(-c4cnccn4)nc(O)c3C2)cs1 | 59.3
87 | COc1ccc(CN2C[C@H]3CC[C@@H](C2)N(S(C)(=O)=O)C3)cc1 | 15.7
88 | CN1CCCC(CCC(=O)N2CCc3c(nc(CC4CC4)[nH]c3=O)C2)C1 (configuration not stated) | 49.3
89 | Cc1cc(C(=O)NC(C)Cc2cccc(Cl)c2)n(C)n1 (configuration not stated) | 18.6
90 | Brc1cccc(-c2noc(CN3CCOCC3)n2)c1 | 43.3
91 | CCN1CCCC1CNCc1cc2cc(C)c(C)cc2[nH]c1=O (configuration not stated) | -29.9
92 | Cc1nccn1[C@@H]1CC[C@@H](NC(=O)CCOc2ccccc2)[C@H]1O | 21.7
93 | Cc1ccc(N2CCCC(NCCS(C)(=O)=O)C2)nn1 (configuration not stated) | 64.4
94 | Cc1nn(C)cc1C(=O)NCc1cc(N(C)C)nc2ccccc12 | -17.8
95 | c1cncc(CNc2cncc(C3CCCN3)n2)c1 (configuration not stated) | 6.26
96 | O=C(N1CCOCC1)[C@@]12CCO[C@@H]1CCN(C1CCCC1)C2 | 8.67
97 | Cc1cc(C[S+]([O-])Cc2ccccc2C)no1 (configuration not stated) | -23.3
98 | O=C(O)Cn1nc(C2CC2)c2c(-c3ccco3)ccnc21 | 22
99 | CC(C)OC(=O)N1CCCC(c2nccn2Cc2ccncc2)C1 (configuration not stated) | 50.3
100 | O=C(Nc1cccnc1N1CCSCC1)c1ccc2c(c1)CCC2 | 38.6
101 | CC(C)(C)n1cc(CNc2ccc(CNS(C)(=O)=O)cc2)cn1 | 74.4
102 | CC(C)(C)CNC(=O)c1ccc(C(=O)O)cn1 | 11.3
